The first test addresses T1, USP38 (UniProt Q8NB14).
T1 sequence (whole entry): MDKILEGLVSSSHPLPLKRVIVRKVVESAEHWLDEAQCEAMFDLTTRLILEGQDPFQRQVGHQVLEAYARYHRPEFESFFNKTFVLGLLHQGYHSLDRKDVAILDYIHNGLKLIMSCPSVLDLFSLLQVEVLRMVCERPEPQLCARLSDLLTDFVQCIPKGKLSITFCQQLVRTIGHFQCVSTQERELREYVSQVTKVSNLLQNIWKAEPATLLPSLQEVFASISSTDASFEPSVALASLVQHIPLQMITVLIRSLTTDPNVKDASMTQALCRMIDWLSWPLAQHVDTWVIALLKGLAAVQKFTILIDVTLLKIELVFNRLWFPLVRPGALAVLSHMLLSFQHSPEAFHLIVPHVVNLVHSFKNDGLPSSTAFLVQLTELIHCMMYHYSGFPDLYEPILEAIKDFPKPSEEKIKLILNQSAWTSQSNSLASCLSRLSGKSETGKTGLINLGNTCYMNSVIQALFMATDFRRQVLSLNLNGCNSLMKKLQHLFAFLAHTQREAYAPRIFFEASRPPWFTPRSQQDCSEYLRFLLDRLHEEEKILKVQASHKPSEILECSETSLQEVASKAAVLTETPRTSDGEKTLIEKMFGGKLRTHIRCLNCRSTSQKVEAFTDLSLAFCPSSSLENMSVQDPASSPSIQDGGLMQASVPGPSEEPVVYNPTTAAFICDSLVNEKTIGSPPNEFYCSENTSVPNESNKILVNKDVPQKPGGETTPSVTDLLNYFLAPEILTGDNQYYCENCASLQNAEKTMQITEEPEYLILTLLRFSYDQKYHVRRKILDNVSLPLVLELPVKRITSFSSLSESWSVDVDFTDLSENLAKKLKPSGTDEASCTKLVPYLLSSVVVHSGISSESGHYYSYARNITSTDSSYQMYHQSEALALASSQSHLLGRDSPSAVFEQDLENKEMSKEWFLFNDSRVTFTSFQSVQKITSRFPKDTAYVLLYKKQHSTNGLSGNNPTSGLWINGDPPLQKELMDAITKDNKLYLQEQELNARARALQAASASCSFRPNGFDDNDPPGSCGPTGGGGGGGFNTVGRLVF
Nature of the test: log2 ratio of Biotin-Ahx-Ub-VS probe labelling (compound/DMSO); higher = less target engagement, active = hit call of the paper (q ≤ 0.05, log2 ratio ≤ -1). The conditions noted are these: compound concentration: 50uM; treatment time: 3 h. The procedure:
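Round 2 competitive ABPP in HEK293T lysate. Compounds were tested at 50 and 200 µM for 3 h, followed by Biotin-Ahx-Ub-VS enrichment and diaPASEF LC-MS/MS. Values are the average log2 ratio (compound/DMSO) from an unpaired t-test (n=3 treated, n=26 DMSO).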
Consider `Cl.O=C(CCl)N1CCc2ncncc2C1`, for which the “log2 ratio of Biotin-Ahx-Ub-VS probe labelling” value (“log2 ratio” for short) was -0.214 (inactive).

Turning to `CCC1c2ccsc2CCN1C(=O)CCl` (configuration not stated), the “log2 ratio” value is 0.124 (inactive).

Take `O=C(CCl)NC1CCOc2ccccc21` (configuration not stated): the “log2 ratio” value was 0.0839 (inactive).

Regarding `COc1cccc(CN(C)C(=O)CCl)c1`, the “log2 ratio” value was 0.0582 (inactive).

Regarding `Cl.Cn1ncc2c1CCCC2NC(=O)CCl` (configuration not stated), the “log2 ratio” value is 0.328 (inactive).

Turning to `CN1c2ccccc2C(NC(=O)CCl)CS1(=O)=O` (configuration not stated), the “log2 ratio” value was -0.19 (inactive).

Staying with this test, now noted: compound concentration: 200uM; treatment time: 3 h.
Regarding `Cl.O=C(CCl)N1CCc2ncncc2C1`, the “log2 ratio” value was -0.296 (inactive).

For `CCC1c2ccsc2CCN1C(=O)CCl` (configuration not stated), the “log2 ratio” value was -0.277 (inactive).

On to `O=C(CCl)NC1CCOc2ccccc21` (configuration not stated), for which the “log2 ratio” value was -0.0989 (inactive).

For `COc1cccc(CN(C)C(=O)CCl)c1`, the “log2 ratio” value was -0.322 (inactive).

Take `Cl.Cn1ncc2c1CCCC2NC(=O)CCl` (configuration not stated): the “log2 ratio” value was -0.153 (inactive).

Turning to `CN1c2ccccc2C(NC(=O)CCl)CS1(=O)=O` (configuration not stated), the “log2 ratio” value was -0.231 (inactive).

These data come from the supplement of paper PMC11732987, “Enantioselective OTUD7B fragment discovery through chemoproteomics screening and high-throughput optimisation” (Communications Chemistry, 2025).
